Measurements reported in the supplement of paper PMC10849652.
Targets with a hit are over-represented here; the source holds about 7,900 in all. About 0.6% of all pairs of compound and target were hits.

Columns and labels:
Assay in all cases: log2 fold change, soluble protein after heating vs DMSO (PISA); higher = thermal stabilisation; K562 cells, 10 uM, 30 min; active = over 0.2 and 3.5 SD of the protein, either way, in both replicates (recomputed)
[1] = compound: CC1=C(C=C(C=C1)NC(=O)C2=CC(=CC=C2)C(C)(C)C#N)NC3=CC4=C(C=C3)N=CN(C4=O)C
Method in brief: (§1)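 K562 cells at 2×10^6 cells/mL were exposed to 10 μM compound for 30 min, then aliquots were heated for 3 min across 48°C-58°C, pooled, and extracted in PBS containing 0.5% NP-40 at 4°C. The supernatant after 21,000xg for 90 min was taken as soluble protein and measured by TMTpro 16plex LC-MS/MS with channel sums equalised. Thermal stability is reported relative to control samples, with values from duplicates. Fold changes are given on a log2 scale.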

[2] = compound: CC1=C(C=C(C=C1)NC(=O)C2=CC(=CC=C2)N(C)C)NC(=O)C3=CC=C(C=C3)O
Method in brief: as §1

[3] = compound: CC1=CC=C(C=C1)SC2=C3C=C(SC3=CN=C2)C(=O)N
Method in brief: as §1

[4] = compound: CC1=NC(=CC=C1)C2=C(N=C(N2)C(C)(C)C)C3=CC4=NC=CN=C4C=C3
Method in brief: as §1

Nexturastat A = compound: CCCCN(Cc1ccc(C(=O)NO)cc1)C(=O)Nc1ccccc1 [Nexturastat A]
Method in brief: as §1

vemurafenib = compound: CCCS(=O)(=O)Nc1ccc(F)c(C(=O)c2c[nH]c3ncc(-c4ccc(Cl)cc4)cc23)c1F [vemurafenib]
Method in brief: as §1

[5] = compound: CCCS(=O)(=O)Nc1ccc(F)c(C(=O)c2c[nH]c3ncc(Cl)cc23)c1F
Method in brief: as §1

[6] = compound: CCCc1cc(C)[nH]c(=O)c1CNC(=O)c1cc(-c2ccnc(N3CCN(C)CC3)c2)cc2c1cnn2C(C)C
Method in brief: as §1

givinostat = compound: CCN(CC)Cc1ccc2cc(COC(=O)Nc3ccc(C(=O)NO)cc3)ccc2c1 [givinostat]
Method in brief: as §1

barasertib = compound: CCN(CCCOc1ccc2c(Nc3cc(CC(=O)Nc4cccc(F)c4)[nH]n3)ncnc2c1)CCOP(=O)(O)O [barasertib]
Method in brief: as §1

[7] = compound: CC[C@@H]1C(=O)N(C)c2cnc(Nc3ccc(C(=O)NC4CCN(C)CC4)cc3OC)nc2N1C1CCCC1
Method in brief: as §1

volasertib = compound: CC[C@@H]1C(=O)N(C)c2cnc(Nc3ccc(C(=O)N[C@H]4CC[C@H](N5CCN(CC6CC6)CC5)CC4)cc3OC)nc2N1C(C)C [volasertib]
Method in brief: as §1

[8] = compound: CC[C@H](C)N1C=C(C2=C(C=C(C=C21)C3=CN=C(C=C3)N4CCNCC4)C(=O)NCC5=C(C=C(NC5=O)C)C)C
Method in brief: as §1

epoxomicin = compound: CC[C@H](C)[C@@H](C(=O)N[C@@H]([C@@H](C)O)C(=O)N[C@@H](CC(C)C)C(=O)[C@]1(CO1)C)NC(=O)[C@H]([C@@H](C)CC)N(C)C(=O)C [epoxomicin]
Method in brief: as §1

[9] = compound: CCn1c(C(=O)N(C2CC2)C2CC2)cc2c3c(ncn3C)c(Nc3cc(C)n(C)n3)nc21
Method in brief: as §1

[10] = compound: CCn1cc(-c2ccnc3[nH]c(-c4cccc(CN(C)C)c4)cc23)c(-c2ccc(NC(=O)N(C)C)cc2)n1
Method in brief: as §1

[11] = compound: CN(C)CC(=O)Nc1ccc2[nH]c(=O)c3ccccc3c2c1
Method in brief: as §1

rosiglitazone = compound: CN(CCOC1=CC=C(C=C1)C[C@H]2C(=O)NC(=O)S2)C3=CC=CC=N3 (racemic) [rosiglitazone]
Method in brief: as §1

[12] = compound: CN1C2=C(C3=C1C(=O)N(N=C3)CC4=CC(=CC=C4)N)SC(=C2)S(=O)C
Method in brief: as §1

[13] = compound: CN1CCC(CNc2ccc3ncc(-c4cccc(OC(F)(F)F)c4)n3n2)CC1
Method in brief: as §1

Measured: log2 fold change

ATP9B (UniProt O43861)
Sequence of UniProt O43861 (O43861 whole entry, looked up): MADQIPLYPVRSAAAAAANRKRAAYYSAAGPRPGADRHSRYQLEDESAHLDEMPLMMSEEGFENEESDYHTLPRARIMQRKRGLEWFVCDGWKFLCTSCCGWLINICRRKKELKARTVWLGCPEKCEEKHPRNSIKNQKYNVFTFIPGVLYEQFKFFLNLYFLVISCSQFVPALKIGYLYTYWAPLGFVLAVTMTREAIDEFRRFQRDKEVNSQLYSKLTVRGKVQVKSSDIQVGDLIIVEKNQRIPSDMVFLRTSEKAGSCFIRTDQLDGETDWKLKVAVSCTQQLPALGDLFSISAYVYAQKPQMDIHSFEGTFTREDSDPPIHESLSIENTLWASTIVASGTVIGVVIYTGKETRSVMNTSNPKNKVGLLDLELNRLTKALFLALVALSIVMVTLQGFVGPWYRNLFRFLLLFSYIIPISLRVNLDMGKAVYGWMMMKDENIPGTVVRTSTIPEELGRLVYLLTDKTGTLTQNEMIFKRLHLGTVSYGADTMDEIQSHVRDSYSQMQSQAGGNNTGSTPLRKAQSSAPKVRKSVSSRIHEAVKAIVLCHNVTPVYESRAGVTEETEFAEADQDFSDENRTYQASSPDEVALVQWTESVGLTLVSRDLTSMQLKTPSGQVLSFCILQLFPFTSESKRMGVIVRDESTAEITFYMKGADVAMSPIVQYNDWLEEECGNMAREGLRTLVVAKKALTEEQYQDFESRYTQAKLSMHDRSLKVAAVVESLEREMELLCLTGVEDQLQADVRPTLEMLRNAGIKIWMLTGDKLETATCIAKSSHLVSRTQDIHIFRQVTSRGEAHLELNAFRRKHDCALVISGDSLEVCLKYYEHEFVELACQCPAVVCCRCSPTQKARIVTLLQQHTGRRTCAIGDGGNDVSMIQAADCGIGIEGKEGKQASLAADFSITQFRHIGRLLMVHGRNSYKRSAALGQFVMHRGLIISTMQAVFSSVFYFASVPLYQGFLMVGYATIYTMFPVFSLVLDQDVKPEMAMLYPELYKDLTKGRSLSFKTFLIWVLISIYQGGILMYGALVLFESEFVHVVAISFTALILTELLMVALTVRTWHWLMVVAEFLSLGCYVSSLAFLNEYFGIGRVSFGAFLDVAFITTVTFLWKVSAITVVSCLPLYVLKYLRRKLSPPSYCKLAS
inactive: [1] -0.185 | [2] -0.007 | [3] -0.054 | [4] 0.061 | Nexturastat A 0.013 | vemurafenib -0.05 | [5] 0.01 | [6] -0.03 | givinostat 0.085 | barasertib 0.013 | [7] -0.002 | volasertib -0.15 | [8] -0.125 | epoxomicin 0.055 | [9] -0.204 | [10] -0.023 | [11] 0.013 | rosiglitazone 0.08 | [12] 0.013 | [13] -0.109

ARL2BP (UniProt Q9Y2Y0)
Sequence of UniProt Q9Y2Y0 (Q9Y2Y0 whole entry, looked up): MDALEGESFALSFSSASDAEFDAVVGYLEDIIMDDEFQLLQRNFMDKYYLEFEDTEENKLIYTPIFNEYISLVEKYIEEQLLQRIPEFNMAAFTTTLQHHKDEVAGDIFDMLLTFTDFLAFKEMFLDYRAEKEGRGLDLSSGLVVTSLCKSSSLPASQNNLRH
inactive: [1] 0.154 | [2] -0.033 | [3] 0.012 | [4] 0.281 | Nexturastat A 0.043 | vemurafenib -0.031 | [5] 0.071 | [6] 0.102 | givinostat -0.041 | barasertib 0.079 | [7] -0.222 | [8] 0.023 | epoxomicin -0.008 | [9] -0.022 | [10] -0.048 | [11] 0.032 | rosiglitazone 0.019 | [12] -0.062 | [13] -0.183
active: volasertib -0.682

ALDH18A1 (UniProt P54886)
Sequence of UniProt P54886 (P54886 whole entry, looked up): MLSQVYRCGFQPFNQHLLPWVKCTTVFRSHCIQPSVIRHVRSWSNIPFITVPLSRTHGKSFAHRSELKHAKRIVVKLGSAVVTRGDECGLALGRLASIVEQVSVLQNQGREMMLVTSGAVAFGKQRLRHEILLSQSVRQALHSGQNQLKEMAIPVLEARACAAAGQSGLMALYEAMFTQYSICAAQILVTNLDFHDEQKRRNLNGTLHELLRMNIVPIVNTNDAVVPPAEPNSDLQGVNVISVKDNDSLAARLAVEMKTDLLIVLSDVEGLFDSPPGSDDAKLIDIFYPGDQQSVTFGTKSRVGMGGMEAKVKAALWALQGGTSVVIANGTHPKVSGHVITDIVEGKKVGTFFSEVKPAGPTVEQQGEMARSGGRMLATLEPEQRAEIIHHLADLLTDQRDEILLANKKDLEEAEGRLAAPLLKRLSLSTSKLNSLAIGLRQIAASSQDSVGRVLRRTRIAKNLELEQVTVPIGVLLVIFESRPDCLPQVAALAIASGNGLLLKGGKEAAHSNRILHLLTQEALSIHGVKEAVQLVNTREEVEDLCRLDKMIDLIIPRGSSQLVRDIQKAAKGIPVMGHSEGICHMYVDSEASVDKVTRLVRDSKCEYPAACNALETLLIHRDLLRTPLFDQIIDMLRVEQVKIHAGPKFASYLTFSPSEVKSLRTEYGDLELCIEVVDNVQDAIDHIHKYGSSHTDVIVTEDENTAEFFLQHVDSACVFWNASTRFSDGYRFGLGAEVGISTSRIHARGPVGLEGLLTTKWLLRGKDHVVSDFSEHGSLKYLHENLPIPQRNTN
inactive: [1] -0.179 | [2] 0.002 | [3] -0.04 | [4] 0.101 | Nexturastat A 0.035 | vemurafenib 0.068 | [5] 0.057 | [6] -0.137 | givinostat 0.141 | barasertib 0.214 | [7] -0.418 | [8] 0.092 | epoxomicin 0.1 | [9] -0.117 | [10] -0.208 | [11] 0.041 | rosiglitazone 0.148 | [12] 0.054 | [13] -0.054
active: volasertib -0.713

ADD2 (UniProt P35612)
Sequence of UniProt P35612 (P35612 whole entry, looked up): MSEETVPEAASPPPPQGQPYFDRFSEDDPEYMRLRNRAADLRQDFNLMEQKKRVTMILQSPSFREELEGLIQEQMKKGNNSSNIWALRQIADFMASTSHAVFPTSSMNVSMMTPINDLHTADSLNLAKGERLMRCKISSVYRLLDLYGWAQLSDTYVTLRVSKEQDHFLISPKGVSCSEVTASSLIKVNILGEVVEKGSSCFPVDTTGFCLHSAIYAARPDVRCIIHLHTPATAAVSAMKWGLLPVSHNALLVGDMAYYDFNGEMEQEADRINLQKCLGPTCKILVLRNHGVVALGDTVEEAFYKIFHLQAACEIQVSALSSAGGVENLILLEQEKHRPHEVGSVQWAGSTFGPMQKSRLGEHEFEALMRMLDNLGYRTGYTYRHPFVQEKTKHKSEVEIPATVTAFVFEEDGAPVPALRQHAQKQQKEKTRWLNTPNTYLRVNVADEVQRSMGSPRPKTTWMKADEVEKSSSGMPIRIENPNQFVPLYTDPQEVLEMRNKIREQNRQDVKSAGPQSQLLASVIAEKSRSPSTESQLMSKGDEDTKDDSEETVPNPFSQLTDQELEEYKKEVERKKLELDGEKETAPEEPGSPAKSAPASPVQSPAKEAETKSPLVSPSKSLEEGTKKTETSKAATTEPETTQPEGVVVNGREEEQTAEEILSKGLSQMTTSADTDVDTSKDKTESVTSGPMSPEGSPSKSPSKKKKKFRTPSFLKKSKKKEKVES
inactive: [1] -0.014 | [2] 0.018 | [3] -0.01 | [4] 0.002 | Nexturastat A 0.026 | vemurafenib -0.03 | [5] -0.002 | [6] 0.01 | givinostat -0.007 | barasertib -0.011 | [7] 0.037 | volasertib 0.031 | [8] -0.044 | epoxomicin 0.006 | [9] 0.025 | [10] -0.043 | [11] -0.038 | rosiglitazone 0.003 | [12] -0.02 | [13] 0.008

ASH2L (UniProt Q9UBL3)
inactive: [1] 0.018 | [2] -0.047 | [3] 0.003 | [4] 0.01 | Nexturastat A -0.003 | vemurafenib 0.057 | [5] 0.071 | [6] -0.022 | givinostat 0.031 | barasertib 0.007 | [7] -0.117 | [8] 0.079 | epoxomicin 0.041 | [9] -0.017 | [10] -0.012 | [11] -0.003 | rosiglitazone -0.004 | [12] 0.001 | [13] -0.012
active: volasertib -0.327

AP2A2 isoform 2 (UniProt O94973)
inactive: [1] 0.084 | [2] 0 | [3] 0.01 | [4] 0.049 | Nexturastat A 0.004 | vemurafenib -0.008 | [5] 0.002 | [6] 0.038 | givinostat 0.003 | barasertib 0.002 | [7] 0.026 | volasertib -0.021 | [8] 0 | epoxomicin 0.048 | [9] 0.01 | [10] -0.012 | [11] 0 | rosiglitazone 0.012 | [12] 0.008 | [13] 0.089

ATP6V0A1 isoform 3 (UniProt Q93050)
Sequence of UniProt Q93050 (Q93050 whole entry, looked up): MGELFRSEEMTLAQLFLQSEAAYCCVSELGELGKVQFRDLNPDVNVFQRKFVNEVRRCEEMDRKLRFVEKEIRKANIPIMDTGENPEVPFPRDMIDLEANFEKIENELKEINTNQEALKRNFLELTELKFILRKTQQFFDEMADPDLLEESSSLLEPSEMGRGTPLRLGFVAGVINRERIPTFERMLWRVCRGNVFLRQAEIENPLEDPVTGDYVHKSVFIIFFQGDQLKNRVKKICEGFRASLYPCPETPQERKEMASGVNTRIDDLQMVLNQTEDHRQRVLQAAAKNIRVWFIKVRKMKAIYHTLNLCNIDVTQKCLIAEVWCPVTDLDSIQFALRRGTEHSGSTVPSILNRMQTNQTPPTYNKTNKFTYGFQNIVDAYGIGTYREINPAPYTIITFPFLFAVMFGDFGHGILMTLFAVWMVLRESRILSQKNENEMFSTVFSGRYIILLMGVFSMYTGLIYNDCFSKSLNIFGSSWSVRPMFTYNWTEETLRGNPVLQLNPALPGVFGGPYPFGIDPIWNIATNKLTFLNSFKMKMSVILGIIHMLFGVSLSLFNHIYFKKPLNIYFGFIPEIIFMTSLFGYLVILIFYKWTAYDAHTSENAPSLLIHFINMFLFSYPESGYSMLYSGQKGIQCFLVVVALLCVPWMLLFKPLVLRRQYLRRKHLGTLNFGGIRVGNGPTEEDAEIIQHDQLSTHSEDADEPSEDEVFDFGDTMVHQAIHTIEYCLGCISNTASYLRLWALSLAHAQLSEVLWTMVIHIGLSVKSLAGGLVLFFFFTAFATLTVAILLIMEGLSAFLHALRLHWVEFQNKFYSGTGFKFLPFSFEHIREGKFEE
inactive: [1] 0.038 | [2] -0.034 | [3] -0.006 | [4] -0.051 | Nexturastat A 0.198 | vemurafenib 0.017 | [5] 0 | [6] 0.032 | givinostat 0.031 | barasertib 0.006 | [7] -0.056 | volasertib 0.174 | [8] -0.01 | epoxomicin 0.044 | [9] 0.034 | [10] -0.054 | [11] -0.009 | rosiglitazone -0.017 | [12] 0.239 | [13] -0.137

ARL6IP4 (UniProt Q66PJ3)
Sequence of UniProt Q66PJ3 (Q66PJ3 whole entry, looked up): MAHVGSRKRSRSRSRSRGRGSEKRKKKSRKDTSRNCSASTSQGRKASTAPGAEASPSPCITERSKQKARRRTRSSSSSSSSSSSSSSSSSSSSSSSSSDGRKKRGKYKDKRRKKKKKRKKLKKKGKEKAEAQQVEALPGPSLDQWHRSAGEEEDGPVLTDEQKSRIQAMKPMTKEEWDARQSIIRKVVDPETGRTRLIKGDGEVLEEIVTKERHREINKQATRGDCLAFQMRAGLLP
inactive: [1] -0.048 | [2] 0.016 | [3] -0.005 | [4] 0 | Nexturastat A 0.001 | vemurafenib -0.07 | [5] -0.019 | [6] -0.038 | givinostat 0.005 | barasertib -0.01 | [7] 0.008 | volasertib -0.009 | [8] -0.023 | epoxomicin 0.014 | [9] 0.015 | [10] -0.025 | [11] 0.001 | rosiglitazone 0.017 | [12] -0.065 | [13] 0.01

AKAP8 (UniProt O43823)
Sequence of UniProt O43823 (O43823 whole entry, looked up): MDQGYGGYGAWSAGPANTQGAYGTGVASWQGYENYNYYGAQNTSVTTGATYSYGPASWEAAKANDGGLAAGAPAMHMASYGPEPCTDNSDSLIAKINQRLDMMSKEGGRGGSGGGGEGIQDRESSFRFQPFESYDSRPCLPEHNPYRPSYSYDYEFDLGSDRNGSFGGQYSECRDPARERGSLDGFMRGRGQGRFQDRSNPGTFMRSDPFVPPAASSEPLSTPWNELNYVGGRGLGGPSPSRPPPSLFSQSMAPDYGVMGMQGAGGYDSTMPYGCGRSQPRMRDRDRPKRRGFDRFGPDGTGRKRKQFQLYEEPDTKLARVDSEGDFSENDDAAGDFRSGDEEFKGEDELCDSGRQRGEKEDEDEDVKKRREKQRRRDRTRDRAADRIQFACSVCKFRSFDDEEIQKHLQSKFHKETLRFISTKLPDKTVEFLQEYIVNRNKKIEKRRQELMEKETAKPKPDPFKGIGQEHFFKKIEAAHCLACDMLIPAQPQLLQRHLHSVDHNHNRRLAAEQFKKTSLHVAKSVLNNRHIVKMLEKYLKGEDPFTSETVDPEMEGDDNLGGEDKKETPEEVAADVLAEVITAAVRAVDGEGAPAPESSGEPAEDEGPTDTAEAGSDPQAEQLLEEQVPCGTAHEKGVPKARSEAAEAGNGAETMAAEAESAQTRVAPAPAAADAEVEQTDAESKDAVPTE
active: Nexturastat A 0.313 | volasertib -0.268
inactive: [1] -0.082 | [2] 0.029 | [3] -0.03 | [4] -0.009 | vemurafenib -0.062 | [5] -0.05 | [6] -0.034 | givinostat -0.027 | barasertib 0.024 | [7] 0.069 | [8] -0.017 | epoxomicin 0.003 | [9] 0.02 | [10] 0.026 | [11] -0.03 | rosiglitazone 0.017 | [12] 0 | [13] -0.131

AUP1 (UniProt Q9Y679)
inactive: [1] 0.054 | [2] 0.021 | [3] 0.009 | [4] -0.005 | Nexturastat A -0.048 | vemurafenib 0.121 | [5] 0.058 | [6] -0.056 | givinostat 0.028 | barasertib 0.06 | [7] -0.132 | volasertib -0.253 | [8] 0.032 | epoxomicin 0.046 | [9] -0.002 | [10] -0.028 | [11] 0.089 | rosiglitazone 0.12 | [12] 0.014
active: [13] -0.24

BLVRB (UniProt P30043)
Sequence of UniProt P30043 (P30043 whole entry, looked up): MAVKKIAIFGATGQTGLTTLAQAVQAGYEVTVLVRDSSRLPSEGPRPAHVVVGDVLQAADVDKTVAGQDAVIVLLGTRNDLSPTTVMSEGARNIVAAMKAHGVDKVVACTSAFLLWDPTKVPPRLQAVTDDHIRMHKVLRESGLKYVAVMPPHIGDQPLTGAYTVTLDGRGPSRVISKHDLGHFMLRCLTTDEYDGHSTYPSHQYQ
inactive: [1] 0.094 | [2] -0.023 | [3] -0.025 | [4] 0.027 | Nexturastat A -0.014 | vemurafenib 0.069 | [5] 0.063 | [6] 0.037 | givinostat 0.03 | barasertib 0.025 | [7] 0.008 | volasertib 0.046 | [8] 0.012 | epoxomicin 0.161 | [9] 0.023 | [10] -0.078 | [11] 0.014 | rosiglitazone 0.017 | [12] -0.049 | [13] 0.127

BCAP29 isoform 2 (UniProt Q9UHQ4)
inactive: [1] -0.078 | [2] 0.006 | [3] 0.015 | [4] 0.01 | Nexturastat A -0.032 | vemurafenib -0.033 | [5] -0.036 | [6] -0.116 | givinostat -0.075 | barasertib 0.025 | [7] 0.022 | volasertib 0.085 | [8] -0.072 | epoxomicin -0.096 | [9] 0.082 | [10] -0.011 | [11] -0.008 | rosiglitazone 0.045 | [12] -0.044 | [13] 0.05

ABCC5 (UniProt O15440)
inactive: [1] 0.107 | [2] -0.033 | [3] 0.035 | [4] -0.073 | Nexturastat A 0.007 | vemurafenib -0.183 | [5] -0.031 | [6] 0.1 | givinostat 0.028 | barasertib 0.026 | [7] -0.075 | volasertib 0.027 | [8] 0.023 | epoxomicin -0.028 | [9] 0.024 | [10] -0.031 | [11] -0.069 | rosiglitazone -0.003 | [12] 0.028 | [13] 0.075

BRK1 isoform 2 (UniProt Q8WUW1)
Sequence of UniProt Q8WUW1 (Q8WUW1 whole entry, looked up): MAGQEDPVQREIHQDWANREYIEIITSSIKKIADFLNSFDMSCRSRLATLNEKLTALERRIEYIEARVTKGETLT
active: epoxomicin 0.497
inactive: [1] -0.055 | [2] -0.076 | [3] 0.103 | [4] 0.069 | Nexturastat A -0.02 | vemurafenib 0.044 | [5] -0.004 | [6] 0.002 | givinostat 0.022 | barasertib 0.032 | [7] 0.074 | volasertib -0.021 | [8] -0.02 | [9] 0.021 | [10] -0.009 | [11] 0.031 | rosiglitazone 0.011 | [12] -0.053 | [13] 0.137

ARFGEF1 (UniProt Q9Y6D6)
inactive: [1] -0.03 | [2] -0.013 | [3] -0.014 | [4] 0 | Nexturastat A -0.042 | vemurafenib 0.035 | [5] 0.041 | [6] 0.155 | givinostat 0.029 | barasertib -0.015 | [7] -0.022 | volasertib -0.248 | [8] 0.01 | epoxomicin 0.033 | [9] -0.007 | [10] 0.011 | [11] -0.005 | rosiglitazone 0.045 | [12] -0.037 | [13] -0.046

ACSL5 isoform 3 (UniProt Q9ULC5)
active: [13] -0.361
inactive: [1] 0.106 | [2] 0.061 | [3] -0.025 | [4] 0.088 | Nexturastat A -0.009 | vemurafenib 0.001 | [5] 0.083 | [6] -0.019 | givinostat -0.023 | barasertib 0.013 | [7] -0.013 | volasertib -0.088 | [8] 0.029 | epoxomicin 0.005 | [9] 0.03 | [10] -0.068 | [11] -0.084 | rosiglitazone -0.009 | [12] -0.216
